# From PubChem BioAssay AID1347417 (National Center for Advancing Translational Sciences (NCATS), 2020)
# Out of some 120,000 compounds screened, about 5,300 (4.4%) were called active. Roughly 22% stayed inconclusive and do not appear here. Many of the other results were omitted from the sample, so actives are more common in it than they were. Unmarked numbers belong to inactive results. Calls come from the whole dose curve; as a rule, active = well fitted inhibition curve with a large enough effect; inconclusive = small, poorly fitted or top-dose-only effect; inactive = no such curve, though single readings can be large or run the other way.
# Experiment: qHTS Primary assay for Inhibitors of Plasmodium falciparum Dd2 growth in vitro; note: nearly all actives have a fitted effect of over 65% in size;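 for activity, negative = inhibition: plate controls were DMSO vehicle for no effect and reference drug for full effect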
# Settings: P. falciparum Dd2 growth, SYBR Green, 72 h; series mostly up to 28.9 µM; activity, negative = inhibition: at the top concentration
# Summary of the method: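 Infected erythrocytes (Dd2, 0.3% parasitemia, 2.5% hematocrit final) are added to compound in RPMI-1640/Albumax II medium, grown 72 h at 37C in low oxygen, then lysed with saponin/Triton-X containing SYBR Green and read by fluorescence.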
# Potency is the fitted concentration of half-maximal effect.
Structure (SMILES),Potency,"activity, negative = inhibition",outcome
CCN1C(=O)COC[C@@H]1C(O)c1ccc(NC(=O)Cc2ccc(OC)cc2)cc1 (stereo partly specified),,,inactive
COc1ccc(C2CC(=O)N(Cc3ccccc3C)c3c2c(C)nn3-c2nc(C)cc(C)n2)c(OC)c1 (stereo unspecified),10 µM (active),,
CCN1C(=O)CCN(C(=O)N(C)C)CC12CCOCC2,,30.6%,
O=C(Cn1ccn2nc(-c3ccccc3)c(CO)c2c1=O)Nc1cc(F)ccc1Cl,,5.55%,
COc1ccc(-c2nn3c(-c4ccc(OC)cc4)nnc3c3ccccc23)cc1,,31.5%,
CN(C)c1cccc(C(=O)Nc2nc3ccc(S(=O)(=O)NC(C)(C)C)cc3s2)c1,11.2 µM (active),,
CCOC(=O)CCNC(=O)N1CC[C@H]2C(=O)NCCCCCCN(Cc3ccncc3)[C@@H]2C1,,-18.7%,
c1cc(-c2ccsc2)n2nc(C3CCCO3)nc2n1 (stereo unspecified),,-9.94%,
O=C1NCCCCCN(C(=O)NCCc2ccccc2)[C@H]2CCC[C@@H]12,,1.93%,
CC1=C[C@@H](CNC(C)C)[C@H](C(C)C)C[C@H]1Cc1nnc(-c2ccncc2)o1,,,inactive [at 44.1 µM]
O=[S+]([O-])(c1ccccc1)N1CC2(CCCCN2Cc2cccnc2)Cc2ccccc21 (stereo unspecified),8.91 µM (active),,
O=C(NCC1CC1)C1CCCN(C2CCN(Cc3ccncc3)CC2)C1 (stereo unspecified),,-7.77%,
COc1ccc(-c2ccc3ncc(Nc4ccc(C(F)(F)F)cc4)n3n2)cn1,,,inactive [at 44.1 µM]
CC(=O)N1CC2(CCN(Cc3cccnc3)C2)Cc2ccccc21 (stereo unspecified),,-11.2%,
CCn1cnnc1CC1CCN(C(=O)C2CCN(Cc3nc(-c4cccc(C)c4)oc3C)CC2)CC1,3.16 µM (active),,
O=C(C1CCCC1)N1CC2(CCCN(C3CCCCC3)C2)Cc2ccccc21 (stereo unspecified),7.94 µM (active),,
Cc1ccc(CCNC(=O)c2ccc3c(c2)nc2n3CCC(C)C2)cc1 (stereo unspecified),,9.74%,
Cc1noc2c(-c3cccc(CO)c3)cc(-c3ccccc3)nc12,,14.6% [at 44.1 µM],
CN1CC2(CCN(C(=O)c3n[nH]c(=O)c4ccccc34)CC2)CC1C(=O)N1CCOCC1 (stereo unspecified),,13.6%,
COc1ccc(-c2noc(CC3CCN(C(=O)Cc4ccc(OC)c(OC)c4)CC3)n2)cc1,11.2 µM (active),,
CCc1ccc(CNC(=O)c2cc3c(=O)n(CC)c4ccccc4c3s2)cc1,,-2.37%,
Cc1cc2nc3n(c(=O)c2n1CC(=O)NC(C)CCc1ccccc1)CCCC3 (stereo unspecified),,,inactive
Cc1ccc(Cl)cc1N(C)C(=O)C1CCCN(c2ncnc3onc(-c4ccc(F)cc4)c23)C1 (stereo unspecified),8.91 µM (active),,

Structure (SMILES),Potency,"activity, negative = inhibition",outcome
CCNC(=O)N[C@H]1C[C@@H](Cc2cc(CC(C)C)on2)C1(C)C,,,inactive; activator [at 44.1 µM]
CCN1c2cc(C(=O)NC3CCN(Cc4ccccc4)CC3)ccc2C(=O)N2CCCCC21 (stereo unspecified),7.94 µM (active),,
CCCNC(=O)N1CC(Oc2ccc(-c3nc(C)no3)cc2)C1,,40.8% [at 5.79 µM],
CN1CCC2(C1)CN(CC1CCOCC1)c1ccc(C(=O)NCCCn3ccnc3)cc12 (stereo unspecified),,,inactive [at 44.1 µM]
CC(C)c1noc(-c2cn(C3CCN(C(=O)c4cccc(C#N)c4)CC3)nn2)n1,,-18.1%,
CCc1ccc(Nc2nn3c(=O)c4cc5c(cc4nc3s2)OCO5)cc1,,10.9%,
CCOc1ccc(NC(=O)C2CCN(S(=O)(=O)c3cc(-c4noc(C)n4)ccc3C)CC2)cc1,3.98 µM (active),,
C[S+](=O)([O-])N1Cc2ccccc2CC2(CCN(Cc3cccnc3)CC2)C1,,-18.3%,
O=C(NC1CCCC1)N1CC2CC(C1)[C@H]1CCCC(=O)N1C2 (stereo partly specified),,6.81%,
COc1ccc(-c2nc(Cn3c(=O)cc(C)c4c(C)nn(-c5ccccc5)c43)c(C)o2)c(OC)c1,,25.9%,
COc1cccc(C(=O)N2CCC(N3CCCCCC3=O)CC2)c1,,2.85% [at 44.1 µM],
COCCOCC(=O)N1CCC2(CC1)NCCc1c2[nH]c2ccccc12,,-26.8%,
CC[C@@]1(C(=O)O)C[C@H](C(=O)NCCCO)[C@H](c2ccc(OC)cc2)N1C,,-0.459%,
O=C(N1CCCC1)N1CCCC(c2nnc3n2CCNC3)C1 (stereo unspecified),,,inactive
COc1ccc(CN2CCC3(Cc4ccccc4CNC3=O)C2)cc1OC (stereo unspecified),,-18.3%,
O=C(c1ccccc1F)N1CCCC2(C1)C(=NC1CCCCC1)NC(=O)N2c1cc(F)cc(F)c1 (stereo unspecified),,-4.93%,
Cn1cc(CNC(=O)C[C@@H]2C[C@H]3O[C@H](CNC(=O)Nc4cccs4)[C@@H](O)[C@H]3O2)cn1,,13.5%,
O=C1CC(c2ccccc2)N(C(=O)C2CC2)CCCN(C(=O)Cc2cccc(F)c2)CCN1 (stereo unspecified),,-7.87%,
Cc1ccc(-c2cn3c(n2)sc2cc(C(=O)NCc4cccs4)ccc23)c(C)c1,11.2 µM (active),,
CCN(CC)CCNC(=O)CN1N=C(c2ccc(OC)cc2)CCC1=O,,11%,
Cc1ccc(NC(=O)CC2=C3CCCCC3NC2=O)cc1 (stereo unspecified),,0.61%,
Cc1ccccc1OCCSc1nc2ccc(NC(=O)c3ccco3)cc2s1,2.24 µM (active),,
O=C(c1cnc[nH]1)N1C[C@@H](COCC2CC2)[C@H](c2ccccn2)C1,,,inactive
